In the library only some 2.7% were active in any assay of this set; here they are far more common.
SENP6 inh = blocks the human protease SENP6; 330,000 tested, 1.8% active; inhibition, % at 10 µM; AID 2599; Q9GZR1; Recombinant SENP6 catalytic domain, aminoluciferin luminescence;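 active = inhibition above about 50% at the single tested dose, limit read from the data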;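 also: plate controls were DMSO wells with enzyme for no effect and DMSO wells lacking enzyme for full effect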
Target sequence (Q9GZR1 628-1112 limits assumed): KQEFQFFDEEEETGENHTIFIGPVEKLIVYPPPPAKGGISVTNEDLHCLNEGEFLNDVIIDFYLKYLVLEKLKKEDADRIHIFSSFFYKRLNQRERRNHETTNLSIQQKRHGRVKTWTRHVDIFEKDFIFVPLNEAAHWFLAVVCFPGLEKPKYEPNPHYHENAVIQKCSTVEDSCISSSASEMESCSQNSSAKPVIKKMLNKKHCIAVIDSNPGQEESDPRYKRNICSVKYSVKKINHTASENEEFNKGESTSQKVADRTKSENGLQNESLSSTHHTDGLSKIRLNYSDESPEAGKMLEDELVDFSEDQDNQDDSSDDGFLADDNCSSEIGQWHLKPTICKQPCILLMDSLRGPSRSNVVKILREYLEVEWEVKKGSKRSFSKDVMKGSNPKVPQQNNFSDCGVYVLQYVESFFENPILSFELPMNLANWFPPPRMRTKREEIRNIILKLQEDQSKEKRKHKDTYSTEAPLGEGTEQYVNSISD
HSP90 inh = HSP90 refolding inhibition in rabbit reticulocyte lysate; 290,000 tested, 0.91% active; luciferase refolding luminescence, 3 h; inhibition, % at 5.6 µM; AID 1789;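 active = inhibition above the screen-wide mean plus 3 SD, computed separately per campaign, cut at about 16% in these data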;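 also: 0% = DMSO wells and 100% = 60 µM geldanamycin wells; inhibitors lower the luminescence because luciferase stays unfolded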
SENP8 block-1 = inhibitors of human SENP8 protease | 330,000 tested, 1.2% active | AID 2540 | Q96LD8 | inhibition, % at 10 µM | purified SENP8, Z-RLRGG-aminoluciferin cleavage, luminescence; in the data active = inhibition above about 50%
SENP7 block = inhibitors of human SENP7 protease; Q9BQF6; recombinant SENP7, Z-RLRGG-aminoluciferin luminescence, 40 min; inhibition, % at 5 µM; 330,000 tested, 1.5% active;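 active = inhibition above about 50% at the single test dose, limit read from the data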;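 also: plate controls were DMSO with enzyme for no effect and no enzyme buffer wells for full effect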
SENP8 block-2 = blocks human SENP8 cleavage of Nedd8 substrate | Q96LD8 | recombinant SENP8, Nedd8 substrate fluorescence | inhibition, % at 20 µM | 360,000 tested, 0.64% active | AID 602440; in the data active = inhibition mostly above about 40%, no sharp cut-off; inactive = mostly below about 27%
SENP8 confirm = human SENP8 inhibition, confirmed. inhibition, % at 12.5 µM. Recombinant SENP8, Z-RLRGG-aminoluciferin luminescence, 60 min. 6,200 tested, 40% active. shares compounds with SENP7 block;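 active = mean inhibition across replicates above about 50%, limit read from the data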
SENP6 confirm = confirmation of human SENP6 protease inhibitors | shares compounds with SENP7 block | recombinant SENP6, Z-RLRGG-aminoluciferin luminescence | inhibition, % at 12.5 µM | 6,200 tested, 58% active | AID 488915
SENP7 conf = confirmation of human SENP7 protease inhibitors. shares compounds with SENP7 block. recombinant SENP7, Z-RLRGG-aminoluciferin luminescence, 40 min. inhibition, % at 12.5 µM. AID 488917. 6,200 tested, 69% active
Casp3 SENP sel = inhibits human caspase-3 in SENP selectivity test. shares compounds with SENP7 block. purified caspase-3, Z-DEVD-aminoluciferin luminescence, 60 min. inhibition, % at 12.5 µM. 6,200 tested, 60% active. AID 488918;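 active = mean inhibition above about 50%, limit read from the data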;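 also: plate controls were enzyme with DMSO for no effect and wells without caspase-3 for full effect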
SENP luc ctr = interferes with luciferase luminescence in SENP counter-screen; shares compounds with SENP7 block; Pre-incubated SENP8/Z-RLRGG-aminoluciferin, luciferase luminescence interference; inhibition, % at 12.5 µM; 6,200 tested, 39% active; AID 488919;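 active = mean inhibition above about 50% when retested at one dose, limit read from the data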;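 also: plate controls were DMSO wells with completed reaction for no effect and substrate without enzyme for full effect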
* marks the source's active call; other numbers are inactive results; . = not tested or not shown.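 The calls were made as follows, unless noted: active = mean inhibition above about 50% in the one-dose retest (limit read from the data); inactive = the rest.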

SMILES	SENP6 inh	HSP90 inh	SENP8 block-1	SENP7 block	SENP8 block-2	SENP8 confirm	SENP6 confirm	SENP7 conf	Casp3 SENP sel	SENP luc ctr
Cc1ccc(NC(=O)C(=O)c2ccc(C)cc2)cc1	65*	0	54*	62*	9	59*	59*	87*	60*	35
CC(C)NC(=O)C(=O)NCc1ccccn1	-1	0	3	2	24	.	.	.	.	.
COc1ccc(CCNC(=O)C2CC2)cc1OC	-9	-9	-4	-7	1	.	.	.	.	.
CC(=O)NC1(c2cccc(F)c2)CCN(CC(=O)NC2CCCCC2)CC1	-9	1	-2	5	21	.	.	.	.	.
COC(=O)Nc1nnc(-c2ccc(OC)cc2)s1	68*	1	49	75*	-329	50*	55*	85*	85*	52*
O=C(c1ccc(S(=O)(=O)N2CCOCC2)cc1)N(c1ccc(F)cc1)C1C=CS(=O)(=O)C1 (configuration not stated)	-22	0	-16	12	18	.	.	.	.	.
N#Cc1ccccc1NC(=O)CNc1ccccc1N1CCCCC1	-2	-1	1	7	11	.	.	.	.	.
O=C(Nc1nnc(CCc2ccccc2)s1)c1cccc(F)c1	44	-3	8	61*	1	-1	-1	13	21	8
Cc1ccc(CNC(=O)C2CCC(=O)N(CCc3cccc(F)c3)C2)s1 (configuration not stated)	-13	2	-1	-7	20	.	.	.	.	.
O=C(c1ccc(O)cc1)c1ccc(O)cc1O	-6	.	3	-2	16	.	.	.	.	.
O=C(Nc1ccccc1)Nc1cccc(C(F)(F)F)c1	5	1	-9	9	1	.	.	.	.	.
O=C(Nc1cccc2cccnc12)c1ccc2c(c1)OCCO2	49	1	9	32	-3	.	.	.	.	.
Cc1c(C(=O)OCC2CCCO2)[nH]c2c1C(=O)CC(c1ccc(N(C)C)cc1)C2 (configuration not stated)	2	0	-5	-18	-5	.	.	.	.	.
O=C(Nc1ccccc1)Nc1ccc2c(c1)CCC2	84*	-2	62*	80*	4	48	57*	91*	60*	81*
CC1=NN(C(N)=S)C(=O)C1N=Nc1ccc(Cl)cc1 (configuration not stated)	89*	5	86*	77*	33	-1	72*	35	30	14
CC(=O)N(C)c1ccc(NC(=S)Nc2cccc3ccccc23)cc1	68*	2	59*	47	-423	-22	-10	3	-3	-1
COc1ccc(Cn2c(C3CC3)nc3ccc(NC(=O)C4CC4)cc3c2=O)cc1	8	-2	38	67*	-93	9	3	92*	58*	-4
O=C(O)c1ccc(-c2noc(-c3ccc(F)cc3)n2)cc1	98*	.	94*	95*	14	98*	98*	102*	98*	96*
O=C(Nc1cccnc1)c1cc(-c2ccccc2O)on1	8	12	88*	96*	10	73*	72*	99*	91*	89*
COc1ccc(C(=O)CSc2ccc(-c3ccc(C)cc3)nn2)cc1	-3	2	0	-7	5	.	.	.	.	.
CSc1nc2ccc(NC(=O)c3ccc(F)c(F)c3)cc2s1	56*	-1	45	74*	-20	20	44	28	23	8
O=C(Nc1ccccc1)c1ccc2ccccc2n1	73*	6	65*	73*	5	37	70*	89*	65*	24
CC(C)=C(C#N)c1nc2ccccc2s1	-7	1	-4	10	8	.	.	.	.	.
O=C(Nc1ccc(OC(=O)c2cccs2)cc1)c1ccco1	87*	5	67*	82*	28	72*	72*	94*	77*	44

Screens from PubChem BioAssay.
